Reference: PubChem BioAssay (Tox21)
Inconclusive results are not listed. Calls of active or inactive are those of the source. Calls follow the shape of the dose curve; as a rule, active = well fitted curve in the direction sought with a large enough effect in the repeat runs; inconclusive = weak or mixed curves; inactive = no such curve, though single readings can be large; an effect the other way counts as inactive or inconclusive.

Tests used:
[1] = Human pregnane X receptor (PXR) small molecule agonists, qHTS cell viability counter screen (AID 1346977); also: nearly all actives have a fitted effect of over 50% in size
Procedure, shortened: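 PXR-Luc HepG2 cells (2,000/well, 5% charcoal-stripped FBS) preincubated 5 hr, then exposed to compounds 24 hr at 37 C. Viability read in the same wells by CellTiter-Fluor fluorescence, reagent added at 23 hr, 1 hr incubation.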

[2] = Caspase-3/7 induction in HepG2 cells by small molecules, qHTS assay (AID 1346978); also: nearly all actives have a fitted effect of over 15% in size
Procedure, shortened: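 Wild-type HepG2 cells (2,000/well) were settled 5 h at 37 C, 5% CO2, then exposed to compounds in DMSO for 17 h. Caspase-3/7 activity was read by luminescence 30 min after adding Caspase-Glo 3/7 reagent at room temperature.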

[3] = Caspase-3/7 induction in CHO-K1 cells by small molecules, qHTS cell viability counter screen (AID 1346979); also: nearly all actives have a fitted effect of over 35% in size
Procedure, shortened: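 Wild-type CHO-K1 cells (1,500/well) treated with compound after 5 h plating; after 16 h at 37C, viability read as CellTiter-Fluor fluorescence following 1 h reagent incubation, in the same wells as the caspase read.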

[4] = Caspase-3/7 induction in CHO-K1 cells by small molecules, qHTS assay (AID 1346980); also: nearly all actives have a fitted effect of over 15% in size
Procedure, shortened: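 Wild-type cells were seeded at 1,500 per well and settled 5 hr at 37 C, 5% CO2, then exposed to DMSO-dissolved compounds for 17 hr. Caspase-Glo 3/7 reagent was added, and luminescence was read after 30min at room temperature.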

[5] = Caspase-3/7 induction in HepG2 cells by small molecules, qHTS cell viability counter screen (AID 1346981); also: series mostly up to about 92 µM; nearly all actives have a fitted effect of over 30% in size
Procedure, shortened: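 CellTiter-Fluor fluorescence measured viability in the same wells used for Caspase-Glo 3/7. HepG2 (wild type) at 2,000 cells/well were pre-incubated 5 hr, dosed, and given reagent at 16 hr, with 1 hr further at 37C.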

[6] = molecular target: Nuclear receptor subfamily 1 group I member 2 (Homo sapiens) (UniProt O75469); test: Human pregnane X receptor (PXR) small molecule agonists, qHTS assay (AID 1346982); also: nearly all actives have a fitted effect of over 35% in size; also: potency is read from the fitted curve at half-maximal effect
Procedure, shortened: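 Agonist mode: luminescence from ONE-Glo after 24 h compound exposure at 37C in HepG2 cells carrying hPXR-responsive CYP3A4 luciferase, plated in charcoal-stripped serum medium 5 h beforehand.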

[7] = molecular target: Cytochrome P450 2C19 (Homo sapiens) (UniProt P33261); test: Cytochrome P450 Family 2 Subfamily C Member 19 (CYP2C19) small molecule antagonists: luciferase reporter qHTS assay (AID 1671197); also: nearly all actives have a fitted effect of over 65% in size; also: potency is read from the fitted curve at half-maximal effect; as to activity change, negative = inhibition: series mostly up to about 120 µM
Procedure, shortened: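 CYP2C19 P450-Glo, 1536-well qHTS. Cpd + enzyme/proluciferin substrate 10 min RT; + NADPH regen, 37C 1 h; stop with luciferin detection reagent, 20 min RT, luminescence (RLU). Pos ctrl ketoconazole.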

[8] = molecular target: Cytochrome P450 2C9 (Homo sapiens) (UniProt P11712); test: Cytochrome P450 Family 2 Subfamily C Member 9 (CYP2C9) small molecule antagonists: luciferase reporter qHTS assay (AID 1671198); also: nearly all actives have a fitted effect of over 50% in size; also: potency is read from the fitted curve at half-maximal effect; as to activity change, negative = inhibition: series mostly up to about 120 µM
Procedure, shortened: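 CYP2C9 activity was measured with a P450-Glo proluciferin substrate. Enzyme–substrate mix was held with compound for 10 min at room temperature, then NADPH regeneration solution was added for 1 h at 37C. Luciferin product was read as luminescence.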

[9] = molecular target: Cytochrome P450 1A2 (Homo sapiens) (UniProt P05177); test: Cytochrome P450 Family 1 Subfamily A Member 2 (CYP1A2) small molecule antagonists: luciferase reporter qHTS assay (AID 1671199); also: nearly all actives have a fitted effect of over 50% in size; also: potency is read from the fitted curve at half-maximal effect; as to activity change, negative = inhibition: series mostly up to about 120 µM
Procedure, shortened: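 Luminescence from luciferin formed by CYP1A2 from a proluciferin substrate, read 20 min after detection reagent. Compound was pre-incubated 10 min with enzyme-substrate, and reaction started with NADPH regeneration solution for 1 h at room temperature; furafylline control.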

[10] = molecular target: Voltage-gated inwardly rectifying potassium channel KCNH2 (Homo sapiens) (UniProt Q12809); test: Human Ether-a-go-go-Related Gene (hERG) channel small molecule antagonists: fluorescence cell-based qHTS assay (AID 1671200);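 also: hERG-expressing U2OS cells given a thallium stimulus after FluxOR II dye loading; series mostly up to about 77 µM; nearly all actives have a fitted effect of over 50% in size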
Procedure, shortened: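 hERG-U2OS cells plated overnight at 37 C, loaded with FluxOR II dye 1 h at RT in dark; after 10 min, thallium stimulus added. Fluorescence (480/540 nm) read kinetically for 2 min at 1 s intervals.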

[11] = molecular target: Cytochrome P450 3A4 (Homo sapiens) (UniProt P08684); test: Cytochrome P450 Family 3 Subfamily A Member 4 (CYP3A4) small molecule antagonists: luciferase reporter qHTS assay (AID 1671201)
Procedure, shortened: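 P450-Glo CYP3A4 luminescent assay: compounds preincubated 10 min at room temperature with enzyme and proluciferin substrate, NADPH regeneration added, 1 h room-temperature reaction, stopped with luciferin detection reagent; luminescence read after 20 min. Ketoconazole positive control.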

[12] = molecular target: Nuclear receptor subfamily 1 group I member 2 (Rattus norvegicus) (UniProt Q9R1A7); test: Rat pregnane X receptor (rPXR) activation by small molecules, qHTS assay (AID 1346983); conditions: rPXR luciferase reporter cells, One-Glo luminescence, 24 h; active compounds read high; also: nearly all actives have a fitted effect of over 20% in size
Procedure, shortened: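 Cell-based rPXR luciferase reporter assay, 2,000 cells per well, rested 5hr at 37 C before compound addition in DMSO, then 24 hr at 37 C. One-Glo reagent was added and luminescence read after 30 min at room temperature.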

[13] = molecular target: Nuclear receptor subfamily 1 group I member 2 (Homo sapiens) (UniProt O75469); test: CYP3A4 induction through human pregnane X receptor (PXR) by small molecules, qHTS assay (AID 1346984); also: nearly all actives have a fitted effect of over 40% in size
Procedure, shortened: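 Read-out is luminescence after One-Glo addition, following a 3 hr, 37C incubation with Luciferin-IPA CYP3A4 substrate (3uM final). Before that, compounds were on DPX-2 cells (HepG2 co-transfected with PXR element plus CYP3A4-promoter luciferase) for 24 hr at 37C.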

[14] = molecular target: Nuclear receptor subfamily 1 group I member 2 (Homo sapiens) (UniProt O75469); test: Human pregnane X receptor (PXR) activation by small molecules, qHTS assay (AID 1346985); also: nearly all actives have a fitted effect of over 40% in size
Procedure, shortened: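 DPX-2 cells (HepG2 co-transfected with a PXR response element and a CYP3A4-promoter luciferase construct) were seeded at 2,000 per well, rested 5 hr at 37C, then exposed to DMSO-dissolved compounds for 24 hr. Activation was read as luciferase luminescence.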

[15] = molecular target: Cytochrome P450 2D6 (Homo sapiens) (UniProt P10635); test: Cytochrome P450 Family 2 Subfamily D Member 6 (CYP2D6) small molecule antagonists: luciferase reporter qHTS assay (AID 1671196); also: nearly all actives have a fitted effect of over 50% in size; also: potency is read from the fitted curve at half-maximal effect; as to activity change, negative = inhibition: series mostly up to about 120 µM
Procedure, shortened: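 CYP2D6 activity was followed as luminescence from its luciferin product after a 1 h NADPH-driven reaction at room temperature. Enzyme-substrate mix and compound were pre-incubated for 10 min, and the signal was read 20 min after adding detection reagent.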
% is scaled to controls: 0 for no effect and ±100 for the full control effect.

Cytochrome P450 2C9 (Homo sapiens), sequence (P11712 whole entry, looked up): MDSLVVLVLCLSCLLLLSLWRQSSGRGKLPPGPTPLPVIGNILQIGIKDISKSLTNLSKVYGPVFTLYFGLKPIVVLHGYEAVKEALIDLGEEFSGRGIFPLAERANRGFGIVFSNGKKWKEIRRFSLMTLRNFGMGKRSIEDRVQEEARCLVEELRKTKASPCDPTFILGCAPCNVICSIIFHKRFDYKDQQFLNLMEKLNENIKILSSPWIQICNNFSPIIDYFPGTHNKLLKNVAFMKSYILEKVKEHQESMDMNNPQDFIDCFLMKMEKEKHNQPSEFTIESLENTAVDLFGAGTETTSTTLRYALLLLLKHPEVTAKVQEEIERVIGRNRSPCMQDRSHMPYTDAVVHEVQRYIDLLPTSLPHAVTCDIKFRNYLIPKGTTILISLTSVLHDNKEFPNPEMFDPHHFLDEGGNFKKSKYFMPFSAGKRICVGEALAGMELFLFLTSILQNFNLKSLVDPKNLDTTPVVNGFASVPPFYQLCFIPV
Cytochrome P450 1A2 (Homo sapiens), sequence (P05177 whole entry, looked up): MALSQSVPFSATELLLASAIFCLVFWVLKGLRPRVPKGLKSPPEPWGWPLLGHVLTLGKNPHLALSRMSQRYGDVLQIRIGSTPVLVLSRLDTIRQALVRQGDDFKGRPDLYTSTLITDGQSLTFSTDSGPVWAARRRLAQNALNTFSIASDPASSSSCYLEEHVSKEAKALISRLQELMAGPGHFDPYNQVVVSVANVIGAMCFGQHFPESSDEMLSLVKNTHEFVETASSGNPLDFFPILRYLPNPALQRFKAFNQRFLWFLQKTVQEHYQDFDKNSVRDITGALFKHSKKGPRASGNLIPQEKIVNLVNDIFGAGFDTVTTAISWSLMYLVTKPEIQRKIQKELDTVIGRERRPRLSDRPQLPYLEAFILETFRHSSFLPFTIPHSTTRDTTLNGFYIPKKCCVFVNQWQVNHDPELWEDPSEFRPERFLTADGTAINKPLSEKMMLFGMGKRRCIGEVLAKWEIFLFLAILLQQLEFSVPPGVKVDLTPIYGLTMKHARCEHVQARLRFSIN
Nuclear receptor subfamily 1 group I member 2 (Rattus norvegicus), sequence (Q9R1A7 whole entry, looked up): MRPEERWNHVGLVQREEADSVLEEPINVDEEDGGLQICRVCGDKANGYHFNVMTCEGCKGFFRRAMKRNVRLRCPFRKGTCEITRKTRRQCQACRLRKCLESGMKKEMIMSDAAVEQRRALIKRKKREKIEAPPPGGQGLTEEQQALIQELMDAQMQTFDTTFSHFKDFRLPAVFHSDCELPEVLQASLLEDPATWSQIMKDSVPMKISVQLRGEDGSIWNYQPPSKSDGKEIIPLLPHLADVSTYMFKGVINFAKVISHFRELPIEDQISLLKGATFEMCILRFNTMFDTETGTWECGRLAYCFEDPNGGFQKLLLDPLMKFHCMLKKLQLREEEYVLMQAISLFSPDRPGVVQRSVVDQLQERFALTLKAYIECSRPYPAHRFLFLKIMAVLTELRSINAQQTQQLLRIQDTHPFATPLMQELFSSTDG
Voltage-gated inwardly rectifying potassium channel KCNH2 (Homo sapiens), sequence (Q12809 whole entry, looked up): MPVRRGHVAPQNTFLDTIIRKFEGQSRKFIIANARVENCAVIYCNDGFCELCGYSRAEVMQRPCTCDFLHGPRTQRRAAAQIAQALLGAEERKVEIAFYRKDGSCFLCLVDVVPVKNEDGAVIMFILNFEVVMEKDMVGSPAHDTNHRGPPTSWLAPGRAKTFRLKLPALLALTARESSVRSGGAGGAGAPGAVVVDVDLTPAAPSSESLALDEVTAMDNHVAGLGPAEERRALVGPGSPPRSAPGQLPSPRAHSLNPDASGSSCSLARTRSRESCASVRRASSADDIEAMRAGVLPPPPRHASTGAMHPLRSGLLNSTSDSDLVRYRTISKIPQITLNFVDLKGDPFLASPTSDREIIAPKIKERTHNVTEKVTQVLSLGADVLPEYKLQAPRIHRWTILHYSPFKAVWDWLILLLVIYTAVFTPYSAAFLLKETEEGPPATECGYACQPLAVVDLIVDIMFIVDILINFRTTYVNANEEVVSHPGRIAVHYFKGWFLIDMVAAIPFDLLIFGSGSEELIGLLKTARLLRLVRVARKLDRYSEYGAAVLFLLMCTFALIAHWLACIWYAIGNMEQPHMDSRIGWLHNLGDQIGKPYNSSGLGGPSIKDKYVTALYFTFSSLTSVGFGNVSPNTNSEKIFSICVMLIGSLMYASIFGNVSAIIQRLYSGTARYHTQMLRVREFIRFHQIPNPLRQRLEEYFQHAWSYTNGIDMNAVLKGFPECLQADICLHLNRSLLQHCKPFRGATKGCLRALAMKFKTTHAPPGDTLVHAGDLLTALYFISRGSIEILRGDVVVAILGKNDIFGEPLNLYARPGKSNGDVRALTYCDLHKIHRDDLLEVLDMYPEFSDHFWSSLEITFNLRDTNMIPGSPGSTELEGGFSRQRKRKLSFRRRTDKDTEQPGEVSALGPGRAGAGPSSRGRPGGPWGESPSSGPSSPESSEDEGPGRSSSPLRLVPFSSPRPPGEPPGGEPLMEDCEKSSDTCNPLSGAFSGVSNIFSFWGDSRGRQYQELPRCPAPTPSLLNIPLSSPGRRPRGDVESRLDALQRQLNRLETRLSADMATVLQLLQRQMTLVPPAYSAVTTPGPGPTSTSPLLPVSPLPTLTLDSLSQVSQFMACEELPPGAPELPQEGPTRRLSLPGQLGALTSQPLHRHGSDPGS
Cytochrome P450 2D6 (Homo sapiens), sequence (P10635 whole entry, looked up): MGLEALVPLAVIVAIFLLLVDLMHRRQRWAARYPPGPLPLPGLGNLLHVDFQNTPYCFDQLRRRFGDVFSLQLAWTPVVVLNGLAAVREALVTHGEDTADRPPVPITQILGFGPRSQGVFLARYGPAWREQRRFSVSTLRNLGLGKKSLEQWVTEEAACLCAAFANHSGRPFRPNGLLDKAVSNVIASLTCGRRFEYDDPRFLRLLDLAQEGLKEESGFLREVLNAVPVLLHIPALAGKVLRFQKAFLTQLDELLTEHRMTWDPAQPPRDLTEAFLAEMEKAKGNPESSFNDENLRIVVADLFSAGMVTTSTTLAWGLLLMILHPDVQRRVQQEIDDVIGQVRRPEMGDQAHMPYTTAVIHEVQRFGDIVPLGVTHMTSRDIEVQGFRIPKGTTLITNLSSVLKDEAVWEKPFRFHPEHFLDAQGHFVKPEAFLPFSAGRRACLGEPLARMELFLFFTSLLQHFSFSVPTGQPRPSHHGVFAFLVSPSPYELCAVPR
Cytochrome P450 2C19 (Homo sapiens), sequence (P33261 whole entry, looked up): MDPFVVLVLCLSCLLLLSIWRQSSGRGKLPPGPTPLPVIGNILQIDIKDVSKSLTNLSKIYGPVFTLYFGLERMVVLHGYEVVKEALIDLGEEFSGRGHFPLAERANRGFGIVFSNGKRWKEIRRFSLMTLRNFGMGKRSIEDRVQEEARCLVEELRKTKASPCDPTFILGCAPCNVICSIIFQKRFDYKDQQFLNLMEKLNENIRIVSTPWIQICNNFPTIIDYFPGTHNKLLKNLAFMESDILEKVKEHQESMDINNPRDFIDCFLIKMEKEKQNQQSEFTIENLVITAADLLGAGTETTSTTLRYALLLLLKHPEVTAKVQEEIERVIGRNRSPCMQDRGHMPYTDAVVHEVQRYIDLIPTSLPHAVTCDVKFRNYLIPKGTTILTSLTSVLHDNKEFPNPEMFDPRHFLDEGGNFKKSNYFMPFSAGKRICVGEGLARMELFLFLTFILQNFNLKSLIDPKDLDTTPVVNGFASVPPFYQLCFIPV
Nuclear receptor subfamily 1 group I member 2 (Homo sapiens), sequence (O75469 whole entry, looked up): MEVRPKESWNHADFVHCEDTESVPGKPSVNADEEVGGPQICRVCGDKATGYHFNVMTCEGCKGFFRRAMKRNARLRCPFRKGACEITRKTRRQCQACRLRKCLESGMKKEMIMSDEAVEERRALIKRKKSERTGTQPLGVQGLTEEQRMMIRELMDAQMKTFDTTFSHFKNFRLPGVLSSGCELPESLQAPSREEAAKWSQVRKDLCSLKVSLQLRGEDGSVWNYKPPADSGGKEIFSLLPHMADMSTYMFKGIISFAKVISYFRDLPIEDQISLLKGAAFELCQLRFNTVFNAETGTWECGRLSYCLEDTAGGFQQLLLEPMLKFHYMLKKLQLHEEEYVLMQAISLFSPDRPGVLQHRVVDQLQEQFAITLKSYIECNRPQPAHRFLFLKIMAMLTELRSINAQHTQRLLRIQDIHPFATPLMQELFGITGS
Cytochrome P450 3A4 (Homo sapiens), sequence (P08684 whole entry, looked up): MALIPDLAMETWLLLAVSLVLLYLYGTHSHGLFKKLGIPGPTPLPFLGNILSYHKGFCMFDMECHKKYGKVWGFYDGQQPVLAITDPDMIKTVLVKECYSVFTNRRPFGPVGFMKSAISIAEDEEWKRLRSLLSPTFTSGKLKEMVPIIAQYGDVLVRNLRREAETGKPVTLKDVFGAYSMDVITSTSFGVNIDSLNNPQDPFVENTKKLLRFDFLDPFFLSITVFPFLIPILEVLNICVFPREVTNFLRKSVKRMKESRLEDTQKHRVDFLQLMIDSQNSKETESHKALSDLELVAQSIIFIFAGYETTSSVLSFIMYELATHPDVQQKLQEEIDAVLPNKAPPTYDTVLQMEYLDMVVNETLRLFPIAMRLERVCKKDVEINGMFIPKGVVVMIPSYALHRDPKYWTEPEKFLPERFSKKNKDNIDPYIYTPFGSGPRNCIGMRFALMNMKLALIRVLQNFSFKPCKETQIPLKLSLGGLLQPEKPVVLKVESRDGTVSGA

O=C1CCCC(=O)O1
inactive: Potency [1] | Potency [2] | Potency [3] | outcome [4] | Potency [5] | Potency [6] | Potency [7] | Potency [9] | Potency [10] | Potency [11]
active: Potency [8] 12.6 µM

CCCCCCCCCC(C)=O
inactive: Potency [1] | Potency [2] | Potency [3] | outcome [4] | Potency [5] | Potency [6] | Potency [7] | Potency [8] | Potency [9] | Potency [10] | Potency [11]

Cc1ccsc1/C=C/C1=NCCCN1C
inactive: Potency [1] | Potency [2] | Potency [3] | outcome [4] | Potency [5] | max activation [12] -1.84% | Potency [13] | Potency [14] | Potency [7] | Potency [11]

NS(=O)(=O)c1cc2c(cc1Cl)CN(C1CCCCC1)C2=O
inactive: Potency [1] | Potency [2] | Potency [3] | outcome [4] | Potency [5] | Potency [7] | Potency [8] | Potency [9] | Potency [10] | Potency [11]
active: Potency [6] 29.8 µM

C#CC(C)N(C)C(=O)Nc1ccc(Cl)cc1 (stereo unspecified)
inactive: Potency [1] | Potency [2] | Potency [3] | outcome [4] | Potency [5] | Potency [10] | Potency [11]
active: Potency [6] 61.1 µM | Potency [7] 8.93 µM | Potency [8] 4.47 µM | Potency [9] 3.99 µM

NC(CO)C(=O)NNCc1ccc(O)c(O)c1O (stereo unspecified)
inactive: Potency [1] | Potency [2] | Potency [3] | outcome [4] | Potency [5] | max activation [12] -1.3% | Potency [14] | Potency [10]

COc1ccc(OC)c(Cl)c1
inactive: Potency [1] | Potency [2] | Potency [3] | outcome [4] | Potency [5] | Potency [7] | Potency [8] | Potency [10] | Potency [11]

CCCOC(OCCC)OCCC
inactive: Potency [1] | Potency [2] | Potency [3] | outcome [4] | Potency [5] | Potency [6] | Potency [7] | Potency [8] | Potency [9] | Potency [10] | Potency [11]

CN(C)C(=O)CNC(=O)Cc1ccccc1
inactive: Potency [1] | Potency [2] | Potency [3] | outcome [4] | Potency [5] | Potency [15] | Potency [7] | Potency [8] | Potency [9] | Potency [10] | Potency [11]

O=S(=O)(O)CCN1CCN(CCO)CC1
inactive: Potency [1] | Potency [2] | Potency [3] | outcome [4] | Potency [5] | Potency [6] | Potency [7] | Potency [8] | Potency [10] | Potency [11]

COc1ccc2nc(SCc3ncc(C)c(OC)c3C)[nH]c2c1
active: Potency [7] 2.19 µM | Potency [8] 13.8 µM
inactive: Potency [1] | Potency [2] | Potency [3] | outcome [4] | Potency [5] | Potency [10]

CCOCCOCCOCC
inactive: Potency [1] | Potency [2] | Potency [3] | outcome [4] | Potency [5] | Potency [6] | Potency [7] | Potency [8] | Potency [9] | Potency [10] | Potency [11]

CC(C)(C)c1n[nH]c(=S)n(N)c1=O
inactive: Potency [1] | Potency [2] | Potency [3] | outcome [4] | Potency [5] | Potency [6] | Potency [10] | Potency [11]

O=C1c2ccccc2C(=O)C1c1ccccc1
inactive: Potency [1] | Potency [2] | Potency [3] | outcome [4] | Potency [5] | max activation [12] -1.16% | Potency [13] | Potency [14] | Potency [15] | Potency [8] | Potency [9] | Potency [10] | Potency [11]

CC(C)C[C@H](NC(=O)CNC(=O)[C@H](Cc1ccc(O)cc1)NC(=O)[C@H](CO)NC(=O)[C@H](Cc1c[nH]c2ccccc12)NC(=O)[C@H](Cc1cnc[nH]1)NC(=O)[C@@H]1CCC(=O)N1)C(=O)N[C@@H](CCCN=C(N)N)C(=O)N1CCC[C@H]1C(=O)NCC(N)=O (stereo in doubt)
inactive: Potency [1] | Potency [2] | Potency [3] | outcome [4] | Potency [5] | Potency [15] | Potency [7] | Potency [8] | Potency [10]

Cc1ccccc1OCC(O)CO (stereo unspecified)
inactive: Potency [1] | Potency [2] | Potency [3] | outcome [4] | Potency [5] | max activation [12] -0.0648% | Potency [10] | Potency [11]

CC1=CCC(C(C)C)=CC1
inactive: Potency [1] | Potency [2] | Potency [3] | outcome [4] | Potency [5] | Potency [6] | Potency [7] | Potency [8] | Potency [9] | Potency [10] | Potency [11]

Cc1nc2n(c(=O)c1CCN1CCC(c3noc4cc(F)ccc34)CC1)CCC[C@H]2O
inactive: activity change, negative = cytotoxicity [1] -2.46% [at 19 µM] | caspase activation [2] 0.536% [at 19 µM] | activity change, negative = cytotoxicity [3] 8.49% [at 19 µM] | activity change, negative = cytotoxicity [5] 0.92% [at 19 µM] | activation [6] 13.9% [at 19 µM] | activity change, negative = inhibition [7] 18.1% [at 23.6 µM] | activity change, negative = inhibition [8] 0.924% [at 23.6 µM] | Potency [9] | activity change, negative = inhibition [11] 3.18% [at 23.6 µM]
active: Potency [15] 6.01 µM

Nc1nnc(-c2cccc(Cl)c2Cl)c(N)n1
inactive: Potency [1] | Potency [2] | Potency [3] | outcome [4] | Potency [7] | Potency [8] | Potency [9] | Potency [10]

NCCS
inactive: Potency [1] | Potency [2] | Potency [3] | Potency [5] | Potency [6] | max activation [12] -0.0213% | Potency [13] | Potency [14] | Potency [15] | Potency [7] | Potency [10] | Potency [11]

COCCOCCOCCOCCOCCO
inactive: Potency [1] | Potency [2] | Potency [3] | outcome [4] | Potency [6] | Potency [15] | Potency [7] | Potency [8] | Potency [10] | Potency [11]
